Experimental data: PubChem BioAssay (NCI)
The panel holds about 83,000 compounds, 20% with a hit somewhere; the sample as a whole holds those more often.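 Growth was measured after 48 h exposure to one concentration of compound in 96-well plates. Values under 10 count as active.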 Unmarked numbers belong to inactive results. Active and inactive are the calls of the source.

These compounds were tested on SNB-75 CNS (assay: NCI-60 one-dose screen, 48 h (100 = growth as untreated, 0 = no growth, -100 = all killed)). Details: 10 µM unless noted.
Protocol: Growth inhibition of the SNB-75 human tumor cell line is measured as a screen for anti-cancer activity. Cells are grown in 96 well plates and exposed to the test compound for 48 hours. Compounds are tested at a single concentration, which is 10^-5 M for most compounds. The reported endpoint is percent growth (GI% or GIPRCNT), where numbers from 0 - 100% represent growth inhibition, and numbers from -100% - 0 represent cell death. For example, a value of 40 represents 60% growth inhibition. A value of 0 means no net growth occurred over the course of the experiment. A value of -40 indicates 40% of cells at the beginning of the experiment died by the end of the experiment. A value of -100 means all cells are dead at the end of the experiment.
NCI-60 Human Tumor Cell Lines Screen was performed using the standard one-dose NCI protocol, which is described in more detail at https://dtp.cancer.gov/discovery_development/nci-60/default.htm.
Compounds with GIPRCNT values below 10 were considered active. Activity score was based on GIPRCNT using the following formula: […]
Score is 0 for GIPRCNT values of 100 or above, 50 for GIPRCNT values of 0, and 100 for GIPRCNT values of -100.
Compound `CCCC(=O)Oc1ccc(/C(=C(\C)c2ccc(OC)cc2)c2ccc(OCCN3CCCCC3)cc2)cc1` has a growth of 73%.
With `COc1cc(NC(=O)c2cc(OC)c3ccn(C)c3c2)cc2c1C[C@]1(C)CC[C@@H](O)C(C)(C)[C@H]1O2` the growth was 42.2%.
`c1ccc([Se]CCCN2CCN(CCC[Se]c3ccccc3)CC2)cc1` was tested, and the growth was 100%.
`CCCN1C(=O)CSC1=Nc1ccc2cc3ccc(N=C4SCC(=O)N4CCC)cc3nc2c1` gave a growth of 29.6%.
For `O=C(Nc1ccc(Cl)c(Cl)c1)Nc1ccc(Cl)c([N+](=O)[O-])c1`, the growth was 16.2%.
`Cc1cc(O[C@@H]2O[C@@H](C)[C@H](O)[C@@H](O)[C@H]2O)c2c3c(c(O[C@@H]4O[C@@H](C)[C@H](O)[C@@H](O)[C@H]4O)cc2c1)C(=O)c1c(O)cccc1C3=O` gave a growth of 52.2%.
Compound `COc1cc(NC(C)CCCN2C(=O)c3ccccc3C2=O)c2ncccc2c1OC` (stereo not given) has a growth of 84.8%.
Compound `COc1ccccc1P(c1ccccc1OC)c1ccccc1OC` has a growth of 98%.
`O=C(Cn1c2ccccc2c2ccncc21)N/N=C/c1c[nH]c2ccccc12` was tested, and the growth was 31%.
For `Nc1ccc(S(=O)(=O)Nc2cc(I)cc(I)c2)cc1`, the growth was 97.6%.
Work on `C=C1C(=O)O[C@H]2[C@H]1CC/C(COC(=O)CCCC(=O)OC/C1=C/CC[C@@]3(C)O[C@H]3[C@H]3OC(=O)C(=C)[C@@H]3CC1)=C\CC[C@@]1(C)O[C@@H]21` yielded a growth of 93.3%.
`CC(C)C(=O)Nc1nc2c(s1)CCCc1ccn(S(=O)(=O)c3ccccc3)c1-2` gave a growth of 89.4%.
`COc1cc(NC(=O)C#Cc2ccccc2)c(OC)cc1Cl` gave a growth of 65.8%.
`CCCCCn1ncc(-c2c(O)c(O)cc3c(O)c(-c4c(C)cc5c(-c6cnn(CCCCC)n6)c(O)c(O)cc5c4O)c(C)cc23)n1` gave a growth of 34.2%.
Work on `COCCNC(C(=O)c1ccccc1)c1ccccc1` (stereo not given) yielded a growth of 88.2%.
Work on `COc1ccc(-c2nn(-c3ccc(NC(=O)c4cc(C(F)(F)F)cc(C(F)(F)F)c4)cc3)cc2-c2ccncc2)cc1Cl` yielded a growth of 72.5%.
`COc1ccc(-c2cc(-c3nnc(SC/C(=N\O)c4ccccc4)n3-c3ccccc3)c3ccccc3n2)cc1` showed a growth of 100%.
For `Oc1ccccc1/C=N/c1ccccn1`, the growth was 98%.
`COc1ccc(C2CC(c3cc(Cl)c(C)cc3OC)=NN2c2ccc(S(N)(=O)=O)cc2)cc1OC` (stereo not given) was tested, and the growth was 83.6%.
With `COc1ccc2c(c1)C(=O)/C(=C/c1ccc(OCC(=O)c3ccc(Cl)cc3)cc1)O2` the growth was -0.258% (active).
Work on `O=C(Nc1ccc(-n2cc(-c3ccncc3)c(-c3ccc(O)c(Cl)c3)n2)cc1)c1ccc(Cl)c(C(F)(F)F)c1` yielded a growth of 59.7%.
For `CCOC(=O)C1=C(N)Oc2cc(OC)ccc2C1c1ccc(F)c(F)c1` (stereo not given), the growth was 5.44% (active).
In the case of `Nc1nc(Cl)cc(NCc2ccc(CNc3cc(Cl)nc(N)n3)cc2)n1`, the growth is reported as 78.3%.
`O=C(C[n+]1cccc(Br)c1)c1ccc2c(c1)CCCC2` showed a growth of 101%.
In the case of `C#CC(=O)/C=C/CCCCCCC#CC(=O)CCC(=O)C#CCCCCCC/C=C/C(=O)C#C`, the growth is reported as 56%.
Work on `O=C1/C(=C/c2cccc3cnccc23)Cc2cc(F)ccc21` yielded a growth of 107%.
With `COc1ccc2c(c1)OC(N)=C(C#N)C2c1ccc(F)c(F)c1` (stereo not given) the growth was 9.47% (active).
Compound `S=c1ssnc1-c1ccccn1` has a growth of 36.6%.
With `N#Cc1c(N)nc2c(c1N)C(c1ccc(Cl)cc1)C1=C(CCCC1=O)N2c1sc2c(c1C#N)CCCC2` (stereo not given) the growth was 91.4%.
With `CCCCOc1nc2ccc(Cl)cc2cc1/C=C/C(=O)/C=C/c1ccc(OC)cc1` the growth was 97.9%.
Compound `COC(=O)/C=C/C(=O)c1cc(C)cc(C)c1O` has a growth of 103%.
`CN(C)CC/C=C1\c2ccccc2Sc2ccc(Cl)cc21` showed a growth of 52.4%.
Compound `CC1CCC(C(C)C)C(NN)C1` (stereo not given) has a growth of 103%.
For `Nc1nccc2c1ccn2-c1ccc(NC(=O)Nc2cccc(C(F)(F)F)c2)cc1`, the growth was 89%.
In the case of `Nc1nc2ccc(CNc3ccc(C(=O)NC(CC(=O)O)C(=O)O)cc3)cc2c(=O)[nH]1` (stereo not given), the growth is reported as 70.4%.
In the case of `COc1ccc(C[C@H](N)C(=O)N[C@@H]2[C@@H](CO)OC(n3cnc4c(N(C)C)ncnc43)[C@@H]2O)cc1` (stereo not given in full), the growth is reported as -40.7% (active).
Compound `Cc1nccc2c3ccc(OCc4cn(Cc5ccc(Br)cc5)nn4)cc3n(CCCc3ccccc3)c12` has a growth of 42.3%.
For `COc1ccc(N)c(S)c1`, the growth was 84.6%.
For `O=C(COc1ccc(Cl)cc1)N1CCN(Cc2ccc3c(c2)OCO3)CC1`, the growth was 102%.
For `C=C1C(=O)O[C@H]2[C@H]1CC/C(C(=O)NCCOCCOCC(=O)Nc1ccc(OC)c(C(N)=O)c1O)=C\CC[C@@]1(C)O[C@@H]21`, the growth was 83.1%.
